Reference: PubChem BioAssay (NCI)
This is part of a sample that, as a whole, favours compounds with a hit. Of some 79,000 tested, about 15% had one in any assay. A number with no mark means an inactive call. Activity calls are given as the source filed them. Cut-off read from the data, not from the text of the source: active = growth inhibition above about 70%; inactive = the rest.

Experiment: NCI Yeast Anticancer Drug Screen. Data for the sgs1 mgt1 strain (AID 161);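 note: 0% = growth of cultures given vehicle only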
Settings: S. cerevisiae sgs1 mgt1 strain, at 50.0 µM, active compounds read high
Procedure: Growth inhibition of yeast strains with defined genetic alterations is measured as a screen for potential anti-cancer activity. Selected strains with alterations in DNA damage repair or cell cycle control were exposed to compounds and growth inhibition was measured relative to vehicle treated controls. The strain used in this assay is sgs1 mgt1

SMILES | growth inhibition
O=CC1(c2ccccc2)CCN(Cc2ccccc2)CC1 | 45.1%
C=C1C(=O)OC2CC3(C)OC3C3OC3C3=CC(OC3=O)C12 (stereo not given) | 57.1%
CCCCCSP(SCCCCC)c1ccccc1 | 79.5% (active)
CC(=O)Nc1ccc([N+](=O)[O-])c(C(F)(F)F)c1 | 9.05%
O=NN1CCCNCC1 | -4.65%
S=C(Nc1ccccc1)N1CC1 | -19.9%
[C-]#[O+].[C-]#[O+].[C-]#[O+].[C-]#[O+].[Mo].c1ccc([As](CC[As](c2ccccc2)c2ccccc2)c2ccccc2)cc1 | -5.8%
CC(N)Cc1c[nH]c2ccccc12 (stereo not given) | 1.1%
c1ccc([As](c2ccccc2)c2ccccc2)cc1 | -7.9%
CCN(CC)[P+](C1=C(Cl)C(=O)C(Cl)=C(Cl)C1=O)(N(CC)CC)N(CC)CC | -6.6%
CCOP(=O)(OCC)C(C#N)Cc1ccccc1OC (stereo not given) | 0.2%
CCCCC1(CCO)C(=O)NC(=O)NC1=O | -5.7%
C1C[N-]CC[N-]1.C1C[N-]CC[N-]1.[Zn] | 99.5% (active)
O=C=Nc1ccc(Cl)cc1 | -8.3%
c1ccc2c3c(ccc2c1)NC1CCCN1C3 (stereo not given) | -0.85%
COc1ccc(NC(=O)COc2cccc(Cl)c2)cc1S(=O)(=O)F | 14.4%
C[As+](C)(C)c1ccc(Br)c([N+](=O)[O-])c1 | -6%
Oc1ccc(Br)cc1 | -14.4%
CCOP(=O)(CC#N)OCC | -7.05%
NC(Cc1ccc(O)c(O)c1)c1ccccc1 (stereo not given) | -2.55%

SMILES | growth inhibition
O=C(CCl)Oc1ccccc1 | -27.1%
N#CCC(=O)c1ccccc1 | -0.25%
O=S(=O)(O)O.[Cr+3].[NH-]CC[NH-].[NH-]CC[NH-].[NH-]CC[NH-] | 0.75%
O=NNc1cccc(NN=O)n1 | -34.1%
CC1CS1 (stereo not given) | -10.1%
Nc1cc(Cl)ccc1Cl | -19.2%
CCC(Cl)COP(=O)(OCC(Cl)CC)C(CC)OP(=S)(OCC(Cl)CC)OCC(Cl)CC (stereo not given) | 65.7%
CC(SC(C)C(=O)N/N=C/c1ccc(N(CCCl)CCCl)cc1)C(=O)N/N=C\c1ccc(N(CCCl)CCCl)cc1 (stereo not given) | -6.05%
O=C(NCCc1ccccn1)c1ccc2cc(C(=O)N3CC(CCl)c4ccc([N+](=O)[O-])cc43)[nH]c2c1 (stereo not given) | 3.95%
CN(C)C(=O)Oc1cc(O)cc([N+](=O)[O-])c1 | -10.8%
O=C1OC(=O)C2CC3C(CC12)C1(Cl)C(Cl)=C(Cl)C3(Cl)C1(Cl)Cl (stereo not given) | -13.1%
CP(C)CC[PH+](CC[PH+](C)C)CC[PH+](C)C.[C-]#[O+].[C-]#[O+].[W] | -13.1%
N=Cc1c(O)[nH]c(=O)[nH]c1=O | 3.45%
CN1CCC(O)(c2ccc(Br)cc2)C(C(=O)c2ccc(Br)cc2)C1 (stereo not given) | 99% (active)
O=C(Nc1ccccc1)Nc1ccc(N(CCCl)CCCl)cc1 | 10.8%
[C-]#[O+].[C-]#[O+].[C-]#[O+].[C-]#[O+].[Cr].c1ccc([PH+](CC[PH+](c2ccccc2)c2ccccc2)c2ccccc2)cc1 | -0.9%
O=C(CC(=O)c1ccccc1)c1ccccc1.O=C(CC(=O)c1ccccc1)c1ccccc1.[Pd] | 6.7%
N/C(=N\NC(=O)c1ccc([N+](=O)[O-])cc1)N[N+](=O)[O-] | -3.65%
O=C1C(Br)=C(N2CC2)C(=O)C(Br)=C1N1CC1 | 90.5% (active)
COc1cc2c(cc1O)CNCC2c1ccc(O)c(C)c1 (stereo not given) | 9.55%
